From PubChem BioAssay AID1430 (University of Pittsburgh Molecular Library Screening Center, 2008)
In all, about 220,000 compounds went through this assay and about 240 (0.11%) were called active. The entries come from a sample that favours actives as a whole. Unmarked numbers belong to inactive results.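 The calls were made as follows: active = inhibition of 50% or more in the single-dose primary screen; inactive = inhibition below 50%.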

Each molecule was assayed on hexokinase 1 [Trypanosoma brucei] (assay: TbHK1 enzyme activity blockers – biochemical, G6PDH-coupled NADH absorbance, MLSCN library, primary screen (AID 1430)). Settings: recombinant TbHK1, G6PDH-coupled NADH A340; at 10 µM; active compounds read high.

Row | SMILES | inhibition
1 | Cc1cc(OC(=O)c2ccccc2)c([N+](=O)[O-])c(=O)[nH]1 | -5.67%
2 | COC(=O)c1c(NC(=O)COC(=O)[C@@H](NS(=O)(=O)c2ccccc2)C(C)C)sc2c1CCC2 | -13.7%
3 | COC(=O)c1nc(NC(=O)c2ccc(C(C)(C)C)cc2)n[nH]1 | -1.14%
4 | CCN(C(=O)CN1CCN(Cc2ccccc2)CC1)c1c(N)n(Cc2ccccc2)c(=O)[nH]c1=O | 4.79%
5 | O=C(CN1C(=O)C2C3C=CC(C3)C2C1=O)NCCc1ccccc1Cl (centres undefined) | 57.8% (active)
6 | CC(C)CNC(=O)COC(=O)/C=C/c1ccco1 | -4.39%
7 | Cc1ccc(NC(=O)C(=O)NCC2CCN(C(=O)c3cccc([N+](=O)[O-])c3)CC2)cc1 | -4.84%
8 | COc1ccc(NS(=O)(=O)c2cc(NC(=O)CC(=O)c3ccc([N+](=O)[O-])cc3)ccc2C)cc1 | -3.8%
9 | CCOC(=O)N1CCC(C(N)=O)CC1 | 4.5%
10 | O=C(O)c1cccnc1NC1CCCC1 | -18.1%
11 | Cc1cc(C)n2nc(C(=O)N(C)C(c3ccccc3)c3ccccc3)nc2n1 | 1.27%
12 | CC(=O)Nc1ccc(NC(=O)C(C)OC(=O)c2ccccc2C(=O)c2ccc(Cl)c([N+](=O)[O-])c2)cc1 (centres undefined) | -6.27%
13 | Cc1cc(C)c2nc(SCC(=O)N(C)C3CCS(=O)(=O)C3)cc(C)c2c1 (centres undefined) | -5.97%
14 | Cc1ccc(CNC(=O)CC2Sc3ccccc3NC2=O)cc1 (centres undefined) | -3.22%
15 | C/C(=N/NC(=O)CSc1ccccn1)c1ccc([N+](=O)[O-])cc1 | -9.77%
16 | COC(=O)c1c(NC(=O)CCCC(=O)O)sc2c1CCCCC2 | -10.9%
17 | CN(C)c1ccc(C=C2C(=O)OC3(CCCC3)OC2=O)cc1 | -24.4%
18 | C=CCn1c(COc2ccc(F)cc2)nnc1SCC(=O)Nc1cccc(S(N)(=O)=O)c1 | -3.84%
19 | OCCCNC(c1ccccc1)c1ccc(O)cc1 (centres undefined) | 0.734%
20 | CC1CCCN(C(=O)c2ccc3c(c2)C(=O)N(CCC2=CCCCC2)C3=O)C1 (centres undefined) | 9.11%
21 | CCNC(=O)CC1C(=O)N(c2ccc(F)cc2)C(=O)N1Cc1cccs1 (centres undefined) | -6.58%
22 | OC(CN1C2=NCCCN2c2ccccc21)c1ccc(Br)cc1 (centres undefined) | -1.72%
23 | CCOC(=O)C(=O)Nc1nc(-c2ccccc2)c(CC)s1 | -8.25%
24 | CCc1ccc(-c2nn(-c3ccccc3)cc2CSC(=N)N)cc1 | 14%
25 | O=C(CSc1nnc2ccc(-c3ccncc3)nn12)N1CCCCC1 | -7.7%
26 | CCc1ccc(CNC(=O)CCc2nc(-c3cccs3)no2)cc1 | -2.08%
27 | CSc1ccccc1NC(=O)Cc1ccc(Br)cc1 | 32.7%

Row | SMILES | inhibition
28 | Cc1cccc(-n2c(Cc3cc(=O)[nH]c(=O)[nH]3)nnc2SC(C)C)c1 | -4.19%
29 | Brc1ccc(-c2noc(-c3ccccc3)n2)o1 | -6.63%
30 | CCCCN(C(=O)c1ccc(OC(F)(F)F)cc1)c1c(N)n(CCC)c(=O)[nH]c1=O | 2.61%
31 | CCN(/N=C/c1ccc(N(C)C)cc1)c1nc2ccccc2[nH]1 | -4.95%
32 | CCOC(=O)c1cccnc1NC(=O)c1ccncc1 | -3.95%
33 | CCOC(=O)C1CCN(CCC(=O)Nc2cccc(C)c2)CC1 | -3.14%
34 | O=C(c1ccncc1)c1ccc([N+](=O)[O-])cc1 | -1.97%
35 | COc1ccccc1NC(=O)C1CCCN(c2cc(C)nc3ncnn23)C1 (centres undefined) | -1.1%
36 | Cc1[nH]n(C)c(=O)c1N=Nc1ccc(S(C)(=O)=O)cc1 | -42.5%
37 | O=C(/C=C\c1ccc2c(c1)OCO2)NC1(C(=O)Nc2ccc3c(c2)OCCO3)CCCCC1 | -15.6%
38 | O=C(COC(=O)[C@H](Cc1ccccc1)NC(=O)c1cccs1)Nc1cc(F)ccc1F | 6.99%
39 | N#Cc1c(N)nc2c(c1N)CC(C(F)(F)F)O2 (centres undefined) | 4.59%
40 | O=C(Cn1c(N2CCN(C/C=C/c3ccccc3)CC2)nc2ccccc21)c1ccccc1 | -2.21%
41 | O=C(CCC1CCCN(C(=O)Cc2ccc(F)cc2)C1)N1CCN(c2ccccn2)CC1 (centres undefined) | -6.3%
42 | CC(C)COC(=O)n1c(=O)oc2ccc(S(=O)(=O)N3CCCCC3)cc21 | -6.57%
43 | Cc1ccc(-n2nc(N)c3c(=O)oc(N(C)C)nc32)cc1 | 0.228%
44 | Cc1cccc(OC(=O)c2sc3ncn(C)c(=O)c3c2C)c1 | 2%
45 | COc1cccc(CC2(CO)CCCN(Cc3nc(-c4cccs4)oc3C)C2)c1 (centres undefined) | 6.9%
46 | CC1(C)OC(=O)C(=CNC(CO)C(=O)O)C(=O)O1 (centres undefined) | 2.5%
47 | CCCSc1ncccc1C(=O)O | -11%
48 | C#CCOCCOCCOCCNc1nc(N2CCN(C(=O)[C@H](CCC(=O)O)n3cc(C(N)CO)nn3)CC2)nc(N2CCN(C(=O)[C@H](Cc3ccc(O)cc3)n3cc(C(N)[C@H](C)CC)nn3)CC2)n1 (some centres undefined) | -6.04%
49 | O=C1NC(c2cccc(Cl)c2)Nc2ccccc21 (centres undefined) | -2.98%
50 | Cc1ccc(N(C(=O)Cc2cccs2)C(C(=O)NCC2CCCO2)c2ccncc2)cc1 (centres undefined) | -7.37%
51 | CC1CCN(S(=O)(=O)c2ccc(S(=O)(=O)NCc3cccnc3)cc2)CC1 | 0.223%
52 | COc1ccc(/C=C/C(=O)Nc2c(C)nn(C)c2C)cc1COc1ccc(Br)cc1 | -11.6%
53 | OCCn1c(-c2ccccc2)csc1=Nc1ccccc1 | -11.3%
54 | COc1ccc(/C=N/S(=O)(=O)c2ccccc2)cc1OC | -6.73%
